This excerpt belongs to a sample that is enriched for hits.
Pf Dd2 inh = qHTS Primary assay for Inhibitors of Plasmodium falciparum Dd2 growth in vitro; hit rate 4.3% among 120,000; P. falciparum Dd2 growth, SYBR Green, 72 h; AID 1347417, 2020; Potency, µM (doses to about 28.9 µM), usual class: inhibitors; active = well fitted inhibition curve with a large enough effect; note: nearly all actives have a fitted effect of over 65% in size
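Infected erythrocytes (Dd2, 0.3% parasitemia, 2.5% hematocrit final) are added to compound in RPMI-1640/Albumax II medium, grown 72 h at 37C in low oxygen, then lysed with saponin/Triton-X containing SYBR Green and read by fluorescence.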
Large screens that a line does not name were inactive.

COc1nccnc1NC1CCN(C(=O)c2cccs2)CC1	none
CCn1nccc1C(=O)NCCn1ccn2nc(-c3ccc(C)c(C)c3)cc2c1=O	Pf Dd2 inh 7.94µM
COCCC(=O)N1CCCN(S(C)(=O)=O)c2ccccc21	none
COc1ccc(-c2nnc(SCC(=O)Nc3cccc(C(F)(F)F)c3)s2)cc1	none
Cc1ccccc1CSc1nc2c(sc3ccccc32)c(=O)n1CCCC(=O)NCCCOC(C)C	Pf Dd2 inh 11µM
COc1ccc2[nH]c3c(c2c1)CCNC31CCN(C(=O)C(C)C)CC1	none
COc1ccc(Cn2c(=O)c3oc4ccccc4c3n(Cc3cccc(F)c3)c2=O)cc1	none
COCCOc1ccc(-c2noc([C@@H]3CCCN3Cc3c[nH]c4ccccc34)n2)cn1	none
O=C1CO[C@H]2CN(Cc3ccc4c(c3)OCO4)C[C@H]2N1Cc1ccc(F)cc1	Pf Dd2 inh 10µM
CCC1=C(C(=O)OC)C(c2ccccc2F)N2C(CC(=O)NCC3CC3)=CSC2=N1 (centres undefined)	none
CCOC(=O)c1cc(-c2ccc(OC)cc2)nn1Cc1ccccc1	none
CCOC(=O)N1CCc2c(sc3c2c(=O)n(-c2ccc(CC)cc2)c(=O)n3Cc2ccc(F)cc2Cl)C1	Pf Dd2 inh 10µM
CC(=O)Nc1cccc(-c2cnc3n[nH]c(-c4sccc4C)c3n2)c1	none
COc1ccccc1CC(=O)N1CCCc2ncc(C(=O)NCc3cccc(Cl)c3)cc21	none
COC(=O)c1sccc1S(=O)(=O)N(CC(=O)Nc1ccc(C)cc1)c1ccccc1	none
Cc1ncoc1C(=O)N(C)C1CCc2nn(CC3CC3)c(=O)n2CC1 (centres undefined)	none
CN1CC(=O)N(C2CCCNC2)Cc2c(NCC3CCCCCC3)ncnc21 (centres undefined)	none
O=C(c1ccc2c(c1)N(Cc1ccc(F)cc1Cl)C(=O)c1ccccc1S2)N1CCC2(CC1)OCCO2	none
COC(=O)c1cc(OCC2CCC2)cc(C(=O)N2[C@H]3CCNC[C@@H]2CC3)c1	none
COc1ccc(C(=O)N2CCCC(c3nc(-c4cccnc4)no3)CCNC(=O)CC2)cc1 (centres undefined)	none
COc1cccc(NCc2nnc3n2CCCCC3)c1	none
C[C@@H]1CN(C(=O)c2nc3sccn3c2CNC2(c3ccccc3)CC2)C[C@H](C)O1	none
CC(=O)NC1(C)CCN(Cc2cccc(-c3cccc(Cl)c3)c2)C1 (centres undefined)	none
O=C(NC1CCCN(c2cc(-c3ccccc3)[nH]n2)C1)c1ccc(Br)o1 (centres undefined)	none
Cc1cccc(OCCCn2c(CCNC(=O)C3CCCCC3)nc3ccccc32)c1	Pf Dd2 inh 14µM
C=CCNC(=O)c1coc(COc2ccc3c(c2)C(c2ccc(C)cc2)N(C(=O)C2CC2)CC3)n1 (centres undefined)	none
COc1cc(NC(=O)N2CCC(Oc3ncccc3C(=O)N(C)C)C2)cc(OC)c1OC (centres undefined)	none
CCc1ccc2nc(N(Cc3cccnc3)C(=O)c3ccc(C#N)cc3)sc2c1	Pf Dd2 inh 8.91µM
CC(C)CCOc1ccc(C(=O)Nc2sc3c(c2C#N)CCCCC3)cc1	none
O=C(c1ccc(F)cc1)N1CCC2(CC1)CC(=O)N(c1ccccc1)c1ccccc1O2	none
COc1ccc(-n2nc(C(=O)NCc3ccc(F)cc3Cl)c3c4ccccc4n(C)c3c2=O)cc1Cl	none
Cc1ccc(-c2cc(C(=O)O)n(C)c2)cc1	none
C=Cc1ccc(Cn2c(=O)n(CC3CCC(C(=O)NC(C)C)CC3)c(=O)c3sccc32)cc1 (centres undefined)	Pf Dd2 inh 11µM
O=C1CC(c2ccccc2)N(S(=O)(=O)c2ccccc2)CCCCCN1 (centres undefined)	none
Cc1ccc([S+](=O)([O-])N2CCC3(CC2)C(=O)NCN3Cc2ccc(Cl)cc2)cc1	none
Cc1ccc(CN[C@@H]2CO[C@H](CNC(=O)c3ccc(F)cc3)[C@H]2O)cc1	none
COc1cccc(CSc2nc3ccncc3n2CC(=O)Nc2ccc(OC)c(OC)c2OC)c1	none
CCc1nn(CC(=O)NC(C)c2ccccc2)c(=O)c2cc3sccc3n12 (centres undefined)	none
CN(c1ccccc1)c1ccc2nnc(-c3cc(C(=O)NC4CCOCC4)ccn3)n2n1	none
COc1cccc(OCc2nc3c(n2Cc2ccccc2)C(=O)N(CC2CCOCC2)CCN3)c1	Pf Dd2 inh 11µM
CCOC(=O)c1cccc(NC(=O)c2cnc(-c3ccccc3)nc2-c2ccncc2)c1	none
COc1ccc(-c2nc(-c3ccccc3)nc3c2CN(C(=O)c2ccc(C(F)(F)F)cc2)CC3)cc1	Pf Dd2 inh 8.91µM
Cc1ccc(-c2cc(C(=O)N[C@H]3Cc4ccccc4[C@@H]3N)n[nH]2)s1	none
O=C(c1cccs1)N1CC[C@H]2COC(=O)N2c2cc(F)ccc2C1	none
CCN1CC(C(=O)NCc2nn(C)c3cccc(Cl)c23)CC1=O (centres undefined)	none
CCCC1=Nc2cc(C(=O)NCCc3ccc(OC)cc3OC)ccc2Sc2ccccc21	none
COc1cccc(C(=O)N2CCC(N3C(=O)CCC3C(=O)NCc3ccccc3)CC2)c1C (centres undefined)	none
CN1CCC2(CC1)CN(C(=O)CCc1ccccc1)Cc1ccccc1O2	Pf Dd2 inh 1µM
CCOC(=O)c1cccc(Nc2c3c(nc4ccccc24)CCC3)c1	Pf Dd2 inh 10µM
CN1CCC(N[C@H]2C[C@@H](Cc3cc(-c4ccccc4)on3)C2(C)C)CC1	Pf Dd2 inh 4µM
COCCNC(=O)c1cnn(-c2ccc(C)cc2C)c1C1CCN(C(=O)OC(C)(C)C)CC1	none
COc1ccc(Cl)cc1NC(=O)Cn1nc(C(F)(F)F)c2c1CCCC2	none
COCCCNC(=O)c1cc(C2CC2)nc2onc(C3CCNC3)c12 (centres undefined)	none
CCn1c(Cn2ccnc2C)nnc1C1CCN(c2cc(C#N)ccn2)CC1	none
Cc1cc(C)cc(OCc2ccc(C(=O)Nc3ccccc3F)o2)c1	none
COc1cccc(CC(=O)Nc2ccc3c(c2)CN(Cc2cccc(OC)c2)C(=O)C(C)O3)c1 (centres undefined)	none
O=C(COc1ccc(F)cc1)N1[C@H]2CC[C@@H]1c1cnc(-c3ccc(F)cc3)nc1C2	none
COCc1nc(CCNC(=O)c2ccc(OC)nc2)no1	none
Cc1ccc(Oc2c(C(F)(F)F)oc3c(CN4CCCCC4C)c(O)ccc3c2=O)cc1 (centres undefined)	none
COC(=O)c1scc(-c2ccc(C)cc2)c1S(=O)(=O)Nc1ccc(NC(C)=O)cc1	none
Cc1c(Cl)cccc1-c1ccc(/C=C(\C#N)c2nc3ccccc3[nH]2)o1	none
CC(=O)N1CCN(C(=O)c2ccc3c(c2)NC(C)(COc2cccnc2)CO3)CC1 (centres undefined)	none
Cc1ccc(CN2CCCN(S(C)(=O)=O)C(c3ccccc3)CC(=O)NCC2)o1 (centres undefined)	none
COCc1c(C(=O)NCCn2c(C)cnc2C2CC2)noc1C	none
COCc1ncc(C)n1CCNC(=O)c1n[nH]c(=O)c2ccccc12	none
Cc1cc(NC(=O)N2CCCC(Cn3cnc4cccnc43)C2)ccc1Br (centres undefined)	Pf Dd2 inh 8.9µM
O=C(Nc1cccc(F)c1)N1Cc2[nH]cnc2C[C@H]1c1nc(-c2ccc(C(F)(F)F)cc2)no1	none
O=C(O)CCc1cc2n(n1)CCCN(C(=O)c1ccc3n[nH]nc3c1)C2	none
Cn1c(=O)c2c(nc(SCC(=O)Nc3ccc(F)c(F)c3)n2Cc2ccccc2F)n(C)c1=O	none
O=C(Nc1ccc2ncnc(N3CCCC3)c2c1)c1ccc(OC(F)(F)F)cc1	none
CNC(=O)c1cc2cc(-c3c(C)noc3C)nc(-c3cccnc3)c2o1	none
COc1ccc(CN2CCC3(C2)C(=NC2CCCCC2)NC(=O)N3c2cccc(OC)c2)cc1 (centres undefined)	Pf Dd2 inh 2.8µM
Fc1ccc(-c2noc3ncnc(N4CCCCC4)c23)cc1	none

Bioassay records: PubChem, National Center for Advancing Translational Sciences (NCATS)
